Values joined by “and” are separate entries in the source; they are usually repeats but may differ in a detail not shown here. Identical values can stand only once. Results filed as inconclusive are left out. Entries that show only a call come without a potency. Some structures have more than one record in an assay (separate samples or runs), and their calls can disagree. Active and inactive are the calls of the source. Unless noted, calls follow the shape of the dose curve; as a rule, active = well fitted curve in the direction sought with a large enough effect; inconclusive = small, poorly fitted or top-dose-only effect, or another doubt; inactive = no such curve, though single readings can be large; an effect the other way counts as inactive or inconclusive.
Legend:
[1] = Primary qHTS for small molecule stabilizers of the endoplasmic reticulum resident proteome: Secreted ER Calcium Modulated Protein (SERCaMP) assay (AID 1508630)
How it was run: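 GLuc-SERCaMP-expressing SH-SY5Y cells, pretreated 16 h with compound, are challenged with thapsigargin to empty ER calcium stores; after 4 h, coelenterazine is added directly to the medium and luminescence is imaged.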

[2] = A High-Content qHTS Against Drug Library for the Identification of Small Molecules that Inhibit DYT1 Early Onset Primary Dystonia-Associated Cell Pathology (AID 1645839; calls by dose curve)
How it was run: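 Readout: %pathology, the punctate EGFP-TorsinA distribution from imaging, as the primary channel and cell count as the toxicity counterscreen. HEK293 Flp-In cells expressing delE TorsinA were induced with tetracycline and treated with compound for 48 h.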

[3] = biological target: Cytochrome P450 2D6 (Homo sapiens) (UniProt P10635); test: Cytochrome P450 family 2 subfamily D member 6 (CYP2D6) small molecule antagonists: luciferase biochemical (cell-free) qHTS assay (AID 1645840; active = well fitted curve in the direction sought with a large enough effect in the repeat runs; an effect the other way counts as inactive or inconclusive; also: nearly all actives have a fitted effect of over 55% in size; also: potency is read from the fitted curve at half-maximal effect)
Sequence of Cytochrome P450 2D6 (Homo sapiens) (P10635 whole entry, looked up): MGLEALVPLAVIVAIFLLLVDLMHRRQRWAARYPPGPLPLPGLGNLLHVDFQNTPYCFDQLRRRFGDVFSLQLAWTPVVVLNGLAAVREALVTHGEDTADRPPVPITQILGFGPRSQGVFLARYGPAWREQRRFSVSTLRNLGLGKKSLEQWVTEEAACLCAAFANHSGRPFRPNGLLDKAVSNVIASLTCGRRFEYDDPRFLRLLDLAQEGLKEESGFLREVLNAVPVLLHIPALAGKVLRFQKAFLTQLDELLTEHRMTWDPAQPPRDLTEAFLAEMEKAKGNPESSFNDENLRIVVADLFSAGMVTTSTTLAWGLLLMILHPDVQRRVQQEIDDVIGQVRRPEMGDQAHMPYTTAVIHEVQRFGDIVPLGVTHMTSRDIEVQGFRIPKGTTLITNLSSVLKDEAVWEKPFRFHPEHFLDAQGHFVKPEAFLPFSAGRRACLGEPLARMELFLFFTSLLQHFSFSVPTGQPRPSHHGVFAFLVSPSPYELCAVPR
How it was run: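 P450-Glo luminescent screen: recombinant CYP2D6 enzyme–proluciferin substrate mix preincubated with compound 10 min at room temperature, then NADPH regeneration added for 1 h at room temperature. Detection reagent added for 20 min; luciferin light read as relative luminescence units.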

[4] = biological target: Cytochrome P450 2C9 (Homo sapiens) (UniProt P11712); test: Cytochrome P450 family 2 subfamily C member 9 (CYP2C9) small molecule antagonists: luciferase biochemical (cell-free) qHTS assay (AID 1645842; active = well fitted curve in the direction sought with a large enough effect in the repeat runs; an effect the other way counts as inactive or inconclusive; also: nearly all actives have a fitted effect of over 55% in size; also: potency is read from the fitted curve at half-maximal effect)
Sequence of Cytochrome P450 2C9 (Homo sapiens) (P11712 whole entry, looked up): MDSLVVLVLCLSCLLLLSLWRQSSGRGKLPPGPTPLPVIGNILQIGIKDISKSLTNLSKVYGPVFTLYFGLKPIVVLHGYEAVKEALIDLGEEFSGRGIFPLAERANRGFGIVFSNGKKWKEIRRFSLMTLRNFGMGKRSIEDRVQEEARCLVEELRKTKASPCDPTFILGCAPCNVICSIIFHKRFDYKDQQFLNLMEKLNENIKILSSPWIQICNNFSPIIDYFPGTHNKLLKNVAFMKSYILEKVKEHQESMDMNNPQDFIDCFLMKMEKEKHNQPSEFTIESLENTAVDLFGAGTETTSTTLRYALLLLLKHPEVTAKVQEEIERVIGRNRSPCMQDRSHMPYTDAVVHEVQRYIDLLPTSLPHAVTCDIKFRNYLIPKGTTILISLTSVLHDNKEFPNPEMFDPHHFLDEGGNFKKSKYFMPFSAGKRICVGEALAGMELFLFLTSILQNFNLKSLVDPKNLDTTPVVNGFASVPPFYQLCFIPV
How it was run: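 Luminescence, after 20 min with luciferin detection reagent, reflected CYP2C9 turnover during a 1 h NADPH-driven reaction at 37C. Enzyme-substrate mix contained 0.4% bovine serum albumin and was preincubated with compound 10 min at room temperature.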

Papain (Carica papaya) = Papain (Carica papaya) (UniProt P00784); test: Primary qHTS assay for inhibitors of the protease papain (AID 1645873);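 also: papain turnover of Z-FR-AMC read as the AMC fluorescence gain over 10 min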
Sequence of Papain (Carica papaya) (P00784 whole entry, looked up, the tested form may be a part): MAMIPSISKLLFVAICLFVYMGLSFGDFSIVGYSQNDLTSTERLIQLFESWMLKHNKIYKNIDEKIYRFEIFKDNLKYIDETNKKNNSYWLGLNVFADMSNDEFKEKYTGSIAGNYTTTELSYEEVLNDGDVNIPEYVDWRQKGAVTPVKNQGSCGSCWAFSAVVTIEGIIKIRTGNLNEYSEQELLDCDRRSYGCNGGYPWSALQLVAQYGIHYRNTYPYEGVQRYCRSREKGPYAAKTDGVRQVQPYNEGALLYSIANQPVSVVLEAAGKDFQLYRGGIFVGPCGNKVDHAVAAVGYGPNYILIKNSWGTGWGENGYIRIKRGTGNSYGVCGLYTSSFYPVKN

[5] = Primary qHTS for inhibitors of nuclear receptor binding SET domain protein 2 (NSD2) in an isogenic RCH-ACV NSD2 p.E1099K mutant (9B) (AID 1645876); also: nearly all actives have a fitted effect of over 70% in size; also: potency is read from the fitted curve at half-maximal effect
[6] = Primary qHTS for inhibitors of nuclear receptor binding SET domain protein 2 (NSD2) in an RCH-ACV wild type WT cells (2C) (AID 1645877); also: nearly all actives have a fitted effect of over 70% in size; also: potency is read from the fitted curve at half-maximal effect
[7] = NCATS anti-infectives library activity on HEK293 viability as a counter-qHTS vs the C. elegans viability qHTS (AID 1745854);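 also: HEK293 cells exposed to compounds for 24 hr before the viability read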
How it was run: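 Compounds were acoustically plated (several concentrations, 1:5, final up to 41.7 uM), then 1500 HEK293 cells added per well and incubated 24 hr at 37C, 5% CO2. CellTiter-Glo was added and luminescence read after 10 min.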

[8] = biological target: N-terminal Xaa-Pro-Lys N-methyltransferase 1 (Homo sapiens) (UniProt Q9BV86); test: Confirmatory qHTS for Inhibitors of N-terminal methyltransferase 1 (NTMT1): MTaseGlo Assay (AID 1645874);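 also: luminescence from SAH made as NTMT1 methylates SPKRIA peptide using SAM; nearly all actives have a fitted effect of over 65% in size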
Sequence of N-terminal Xaa-Pro-Lys N-methyltransferase 1 (Homo sapiens) (Q9BV86 whole entry, looked up): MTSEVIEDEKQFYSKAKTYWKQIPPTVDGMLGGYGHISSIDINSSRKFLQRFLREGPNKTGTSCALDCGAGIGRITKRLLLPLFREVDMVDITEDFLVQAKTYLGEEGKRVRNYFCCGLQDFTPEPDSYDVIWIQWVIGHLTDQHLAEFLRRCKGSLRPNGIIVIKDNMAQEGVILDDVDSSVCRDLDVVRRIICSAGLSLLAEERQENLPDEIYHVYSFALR
How it was run: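 qHTS format: NTMT1 125 nM, SAM 100 uM, peptide SPKRIA 1 uM final; 15 min compound preincubation, 30 min reaction at room temperature. MTase-Glo luminescence.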

[9] = biological target: Cytochrome P450 3A4 (Homo sapiens) (UniProt P08684); test: Cytochrome P450 family 3 subfamily A member 4 (CYP3A4) small molecule antagonists: luciferase qHTS assay (AID 1645841; active = well fitted curve in the direction sought with a large enough effect in the repeat runs; an effect the other way counts as inactive or inconclusive; also: nearly all actives have a fitted effect of over 45% in size)
Sequence of Cytochrome P450 3A4 (Homo sapiens) (P08684 whole entry, looked up): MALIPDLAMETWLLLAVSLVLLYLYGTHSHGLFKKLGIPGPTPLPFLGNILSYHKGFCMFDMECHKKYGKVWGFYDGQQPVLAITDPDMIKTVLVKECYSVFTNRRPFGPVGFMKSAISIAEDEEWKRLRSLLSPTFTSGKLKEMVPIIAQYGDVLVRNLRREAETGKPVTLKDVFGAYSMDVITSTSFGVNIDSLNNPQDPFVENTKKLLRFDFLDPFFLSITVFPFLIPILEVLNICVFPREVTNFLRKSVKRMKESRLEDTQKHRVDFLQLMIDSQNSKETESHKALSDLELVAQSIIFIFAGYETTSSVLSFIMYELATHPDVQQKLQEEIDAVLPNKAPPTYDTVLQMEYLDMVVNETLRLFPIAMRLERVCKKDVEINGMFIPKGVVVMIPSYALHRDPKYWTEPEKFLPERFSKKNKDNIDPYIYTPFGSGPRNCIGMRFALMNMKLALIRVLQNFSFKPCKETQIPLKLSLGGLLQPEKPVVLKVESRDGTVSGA
How it was run: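 P450-Glo CYP3A4 enzyme with proluciferin substrate was preincubated with DMSO-dissolved compounds for 10 min at room temperature. NADPH regeneration solution started a 1 h reaction. Detection reagent stopped it, and luminescence was read after 20 min.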

[10] = biological target: Catechol O-methyltransferase (Homo sapiens) (UniProt P21964); test: Confirmatory Screen for Target Class Profiling of Small Molecule Inhibitors of Methyltransferases (AID 1745852); conditions: MTase-Glo luminescence, SAH detection, recombinant enzyme; measured here: COMT max response; stronger effect = lower value
Sequence of Catechol O-methyltransferase (Homo sapiens) (P21964 whole entry, looked up): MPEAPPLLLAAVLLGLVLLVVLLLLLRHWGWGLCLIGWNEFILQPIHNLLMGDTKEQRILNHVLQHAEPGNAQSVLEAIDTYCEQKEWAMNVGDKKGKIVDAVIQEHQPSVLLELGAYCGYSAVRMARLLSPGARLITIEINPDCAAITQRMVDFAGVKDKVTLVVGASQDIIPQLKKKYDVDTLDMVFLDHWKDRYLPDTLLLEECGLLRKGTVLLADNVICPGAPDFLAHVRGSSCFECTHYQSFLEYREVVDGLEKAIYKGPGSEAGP

[11] = biological target: Guanidinoacetate N-methyltransferase (Homo sapiens) (UniProt Q14353); test: as above; conditions: MTase-Glo luminescence, SAH detection, recombinant enzyme; activity change, negative = inhibition: at 57.3 µM (top of the series) unless noted
[12] = biological target: Nicotinamide N-methyltransferase (Homo sapiens) (UniProt P40261); test: as above; conditions: MTase-Glo luminescence, SAH detection, recombinant enzyme; measured here: NNMT max response; stronger effect = lower value
Sequence of Nicotinamide N-methyltransferase (Homo sapiens) (P40261 whole entry, looked up): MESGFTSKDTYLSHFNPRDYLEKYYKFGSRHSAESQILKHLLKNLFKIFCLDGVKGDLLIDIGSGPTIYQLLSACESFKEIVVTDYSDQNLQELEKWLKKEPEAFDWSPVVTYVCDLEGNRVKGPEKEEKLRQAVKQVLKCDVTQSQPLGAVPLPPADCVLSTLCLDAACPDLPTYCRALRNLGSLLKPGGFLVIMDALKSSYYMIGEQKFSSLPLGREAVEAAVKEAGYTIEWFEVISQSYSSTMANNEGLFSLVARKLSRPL

[13] = biological target: Phenylethanolamine N-methyltransferase (Homo sapiens) (UniProt P11086); test: as above; conditions: MTase-Glo luminescence, SAH detection, recombinant enzyme; measured here: PNMT max response; stronger effect = lower value
Sequence of Phenylethanolamine N-methyltransferase (Homo sapiens) (P11086 whole entry, looked up): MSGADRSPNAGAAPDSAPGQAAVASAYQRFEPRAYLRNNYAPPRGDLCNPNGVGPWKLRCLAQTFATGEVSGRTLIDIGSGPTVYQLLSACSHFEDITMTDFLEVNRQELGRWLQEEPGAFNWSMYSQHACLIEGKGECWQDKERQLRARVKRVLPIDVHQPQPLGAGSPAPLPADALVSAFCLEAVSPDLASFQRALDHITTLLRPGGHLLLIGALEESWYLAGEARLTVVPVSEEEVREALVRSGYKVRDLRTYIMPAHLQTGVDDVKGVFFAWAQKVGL

O=C1CCC(N2C(=O)c3ccccc3C2=O)C(=O)N1 (stereo not drawn)
Potency [1]: inactive
Potency [2]: inactive
Potency [3]: 15.5 µM (active)
Potency [4]: inactive
Potency (Papain (Carica papaya)): inactive
Potency [5]: inactive
Potency [6]: inactive
outcome [7]: inactive

N[C@@H]1CONC1=O
Potency [1]: inactive
Potency [2]: inactive
Potency [3]: inactive
Potency [4]: inactive
Potency (Papain (Carica papaya)): inactive
Potency [5]: inactive

CNC[C@H](O)c1cccc(O)c1
Potency [1]: inactive
Potency [2]: inactive
Potency [3]: inactive
Potency [4]: inactive
Potency (Papain (Carica papaya)): inactive
Potency [5]: inactive
Potency [6]: inactive

Cn1cnc2c(F)c(Nc3ccc(Br)cc3Cl)c(C(=O)NOCCO)cc21
Potency [1]: inactive
Potency [2]: inactive
Potency [3]: inactive
Potency [4]: 8.71 µM (active)
Potency [5]: inactive
Potency [6]: inactive
outcome [7]: inactive

CCOc1cc(C(=O)Nc2ccc(Cl)c(-c3nc4ccccc4[nH]3)c2)cc(OCC)c1OCC
Potency [1]: inactive
Potency [3]: inactive
Potency [4]: inactive

COc1cc2nccc(Oc3ccc(NC(=O)NC4CC4)c(Cl)c3)c2cc1C(N)=O
Potency [1]: inactive
Potency [3]: inactive
Potency [4]: 12 µM (active)

CCOc1ccn(-c2ccc(F)cc2)c(=O)c1C(=O)Nc1ccc(Oc2ccnc(N)c2Cl)c(F)c1
Potency [1]: inactive
Potency [3]: inactive
Potency [4]: inactive
Potency [5]: 7.28 µM (active) and 11.8 µM (active)
Potency [6]: 8.17 µM (active) and 7.42 µM (active)

S=C(NCc1ccc2c(c1)OCO2)N1CCN(c2ncnc3c2oc2ccccc23)CC1
Potency [1]: inactive
Potency [3]: 4.77 µM (active)
Potency [4]: 2.13 µM (active)
Potency [5]: 13.2 µM (active)
Potency [6]: 8.17 µM (active)

Cc1c(C)c2c(c(C)c1O)CCC(C)(COc1ccc(CC3SC(=O)NC3=O)cc1)O2 (stereo not drawn)
Potency [1]: inactive
Potency [4]: 6.92 µM (active)

Cc1ccc(-n2nc(C(C)(C)C)cc2NC(=O)Nc2ccc(OCCN3CCOCC3)c3ccccc23)cc1
Potency [1]: inactive
Potency [3]: 4.9 µM (active)
Potency [4]: 9.77 µM (active)
Potency [5]: 23.7 µM (active) and inactive
Potency [6]: 21.1 µM (active)

N#Cc1ccc(C(c2ccc(C#N)cc2)n2cncn2)cc1
Potency [1]: inactive
Potency [3]: inactive
Potency [5]: inactive
Potency [6]: inactive

COc1ccc(-c2c(-c3ccc(O)cc3O)n[nH]c2C)cc1
Potency [1]: inactive
Potency [3]: 4.47 µM (active)
Potency [4]: 3.55 µM (active)
Potency [5]: inactive
Potency [6]: inactive

OCCn1cc(-c2cnc3nnn(Cc4ccc5ncccc5c4)c3n2)cn1
Potency [1]: inactive
Potency [3]: inactive
Potency [8]: inactive
Potency [5]: inactive
Potency [6]: inactive

CN(C)C(=O)c1ccc(S(=O)(=O)c2ccc(NC(=O)[C@@](C)(O)C(F)(F)F)c(Cl)c2)cc1
Potency [1]: inactive
Potency [3]: inactive
Potency [4]: 6.74 µM (active)

CNCc1ccc(-c2[nH]c3cc(F)cc4c3c2CCNC4=O)cc1
Potency [1]: inactive
Potency [9]: inactive
Potency [4]: 6.01 µM (active)
Potency [5]: 16.3 µM (active) and 11.8 µM (active)
Potency [6]: 7.28 µM (active) and 7.42 µM (active)
activity [10]: -6.4%
activity change, negative = inhibition [11]: -1.39%
activity [12]: -24.3%
activity [13]: -15.2%
outcome [7]: inactive

Reference: PubChem BioAssay (NCATS)
